Screens as filed in PubChem.
Most compounds without a hit are left out; they make up all but 3.3% or so of the library.
Sm TGR block = blocks Schistosoma mansoni thioredoxin glutathione reductase; purified TGR, DTNB reduction, TNB absorbance 405 nm; Potency, µM (top dose mostly 114 µM), for inactives: top-dose activity change, negative = inhibition, actives largely listed as inhibitors; hit rate 3% among 360,000; note: nearly all actives have a fitted effect of over 60% in size
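TGR 20 nM + NADPH 100 uM (dispensed conc.), cpd preinc 15 min RT; start with NADPH (500 uM addition) then DTNB (15 mM addition). Kinetic TNB absorbance, 405 nm filter. Four-parameter Hill fit across titration.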
AmpC no deterg = AmpC beta-lactamase inhibition without detergent; Potency, µM (series often up to 57.1 µM), for the others: top-dose activity change, negative = inhibition, actives largely listed as inhibitors; AID 485341; AmpC nitrocefin hydrolysis, absorbance 480 nm, 0.0001% Triton; hit rate 0.52% among 330,000;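 note: plate controls were no compound for no effect and no enzyme for full effect; nearly all actives have a fitted effect of over 20% in size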
Target sequence (P00811 whole entry, looked up): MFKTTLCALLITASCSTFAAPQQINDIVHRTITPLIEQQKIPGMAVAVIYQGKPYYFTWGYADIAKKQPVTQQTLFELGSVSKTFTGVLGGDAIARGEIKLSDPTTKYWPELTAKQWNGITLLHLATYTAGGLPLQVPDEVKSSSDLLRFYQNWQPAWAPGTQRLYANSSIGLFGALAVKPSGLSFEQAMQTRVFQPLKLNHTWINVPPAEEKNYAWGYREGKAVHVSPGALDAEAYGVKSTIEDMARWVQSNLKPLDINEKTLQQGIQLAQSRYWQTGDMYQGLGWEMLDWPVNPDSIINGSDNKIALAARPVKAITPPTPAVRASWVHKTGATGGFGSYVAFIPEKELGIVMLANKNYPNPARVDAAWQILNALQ
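20 mM phosphate pH 7.0 + 0.01% (detergent screen) or 0.0001% Triton X-100; 5.3 nM AmpC reagent; cpd preinc 15 min RT; nitrocefin (800 uM stock) to start; A480 q20 s × 4 min; Activity was normalised to no-enzyme and no-compound control wells.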
AmpC detergent = inhibitors of E. coli AmpC beta-lactamase with detergent; Potency, µM (doses to about 114 µM), inactives show at the top dose activity change, negative = inhibition, usual class: inhibitors; P00811; hit rate 0.041% among 370,000; AmpC hydrolysis of nitrocefin, absorbance 480 nm, 0.01% Triton; AID 485294;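 note: 0% = no-compound wells and -100% = no-enzyme wells; nearly all actives have a fitted effect of over 25% in size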
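AmpC (5.3 nM in the dispensed reagent) in 20 mM phosphate pH 7.0 with 0.01% (detergent screen) or 0.0001% Triton X-100 was preincubated with compounds for 15 min at room temperature. Nitrocefin was then added from an 800 uM solution, and hydrolysis was followed at 480 nm.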
The depositor's hits bear a star; ? = inconclusive; . = no result given. Calls come from the whole dose curve; as a rule, active = well fitted curve in the direction sought with a large enough effect; inconclusive = small, poorly fitted or top-dose-only effect, or another doubt; inactive = no such curve, though single readings can be large; an effect the other way counts as inactive or inconclusive. Unless noted, % is set by controls: 0 for no effect and ±100 for the full control effect; potency is the fitted concentration of half-maximal effect.

SMILES	Sm TGR block	AmpC no deterg	AmpC detergent
Cc1ccc2c(Cl)cc(Cl)c(OCC(=O)NCCc3ccccn3)c2n1	-11%	130%	4%
O=C(c1cccc(F)c1)N1CCC(c2c[nH]c3ccccc23)(c2c[nH]c3ccccc23)CC1	-2%	.	18%
Cc1nc2ccc(S(=O)(=O)N(CC(=O)Nc3ccc(F)cc3F)Cc3ccccc3)cc2s1	0%	.	6%
CC1=CCC2COC(c3ccc[n+](Cc4ccccc4)c3)C1C2 (stereo not drawn)	35µM*	2%	-7%
Cc1ccccc1Nc1c(-c2ccc(Cl)s2)nc2cccc(C)n12	9%	.	14%
Cc1ccc(Cc2cnc(NC(=O)c3ccc4c(c3)CC(c3ccccc3)OC4=O)s2)cc1 (stereo not drawn)	0%	.	13%
COc1ccc(CNC(=O)c2ccc(-c3nc(CS(=O)c4ccc(C)cc4)c(C)o3)cc2)cc1 (stereo not drawn)	?	.	19%
COc1ccc(-c2c(C)c3ccc(O)c(CN4CCN(CCO)CC4)c3oc2=O)cc1OC	-3%	.	10%
Cc1ccc(Cl)cc1N1CCN(C(=O)Cn2cnc3sc(C)c(S(=O)(=O)N4CCC(C)CC4)c3c2=O)CC1	2%	.	6%
C#CCNC(=O)C1=C[C@H](C2CCCCC2)C[C@H](OCCCCO)O1	13µM*	52%	10%
COc1cc([C@H]2Oc3cc([C@H]4Oc5cc(O)cc(O)c5C(=O)[C@@H]4O)ccc3O[C@@H]2CO)ccc1O	-17%	-52%	-10%
COc1ccc(OC)c(S(=O)(=O)NCC(c2cccs2)S(=O)(=O)c2ccc(F)cc2)c1 (stereo not drawn)	0.32µM*	.	0%
O=C(CCl)N1N=C(c2cccs2)CC1c1ccco1 (stereo not drawn)	2.5µM*	-17%	0%
O=C1CC(N2CCN(c3ccc(O)cc3)CC2)C(=O)N1c1ccc2c(c1)OCO2 (stereo not drawn)	.	-12%	5%
CCc1nc(SCC(=O)N2CCN(C(=O)c3ccco3)CC2)c2c3c(sc2n1)CCCC3	-22%	0%	?
Cc1ccc(S(=O)(=O)N/N=C\c2ccc([N+](=O)[O-])o2)cc1C	-2%	-1%	5%
COc1cc(CNc2ccc(N3CCCC3)cc2)ccc1OCc1ccccc1	45µM*	-22%	-15%
Cc1ccc(-c2nnc(-c3ccccc3)c(-c3ccccc3)n2)cc1	-9%	-27%	-11%
O=C(O)/C=C/C(=O)Nc1ccccc1SC(F)(F)F	8.9µM*	-12%	?
CC(=O)Nc1ccc(N2C(=O)CC(N3CC(C)OC(C)C3)C2=O)cc1 (stereo not drawn)	22µM*	-4%	-11%
O=S(=O)(NC1CCC(CNS(=O)(=O)c2c(F)cccc2F)CC1)c1ccc2c(c1)OCCO2 (stereo not drawn)	0%	-35%	?
O=C(CN1CCCc2ccccc21)NC(=O)NCc1ccco1	-31%	-29%	-3%
CCCCOc1ccc(C(=O)N/C(=C\c2ccc(OC)cc2)C(=O)OCc2ccco2)cc1	9%	-16%	-7%
Cc1c(C(=O)N2CCOCC2)sc(NC(=O)c2ccc([N+](=O)[O-])cc2)c1C#N	-1%	-19%	-2%
CCOC(=O)c1cccc(NC(=O)CCSCCc2ccccn2)c1	2%	.	-3%
SMILES	Sm TGR block	AmpC no deterg	AmpC detergent
CC1CN(C(NC(=O)c2ccccc2)C(Cl)(Cl)Cl)CC(C)O1 (stereo not drawn)	20µM*	-23%	-13%
O=C(/C=C/c1ccco1)Nc1nc(-c2ccccc2)cs1	-27%	-24%	?
COc1ccc(C[C@H]2CN3C(=NC[C@@H]3Cc3ccccc3)N2CCNC(=O)c2ccc(C)c(Br)c2)cc1	11µM*	47%	9%
COc1ccc(CC(=O)Nc2cc(-c3nc4cccnc4s3)ccc2C)cc1	-8%	.	-7%
Cc1cc(F)ccc1N1CCC(N2CCN(C(C)C)C(CCO)C2)CC1 (stereo not drawn)	40µM*	-6%	1%
Nc1nc(SCc2ccc(Cl)cc2Cl)nc2nc3c(cc12)CCCC3	-7%	16µM*	-4%
COc1cc(NC(=O)C2CCN(S(=O)(=O)c3c(C)noc3/C=C/c3c(C)cc(C)cc3C)CC2)cc(OC)c1	2%	.	18%
Cc1ccc(C)c2[nH]c(=O)c(CN(CC3CCCO3)C(=S)NCc3ccco3)cc12 (stereo not drawn)	28µM*	106%	0%
COc1ccc(-c2nsc(NC(=O)COc3ccc(C)c(C)c3)n2)cc1	2%	.	0%
CC(=O)N1CCc2cc(S(=O)(=O)N3CCN(c4ccc(C)cc4)C(C)C3)ccc21 (stereo not drawn)	1%	.	-4%
Cc1ccccc1NC(=O)c1ccc(F)c(S(=O)(=O)N(C)C2CCCCC2)c1	-4%	.	3%
COc1ccc(Cl)cc1NC(=O)CN(C)C1CCS(=O)(=O)C1 (stereo not drawn)	50µM*	-12%	-2%
COc1ccc(-c2cc(C(F)(F)F)n3nc(C(=O)NCC45CC6CC(CC(C6)C4)C5)cc3n2)cc1	-3%	.	-2%
Cc1c(C(=O)NCc2cccc(Cl)c2)sc2ncnc(N(C)C3CCCCC3)c12	9%	.	7%
CSCC(=O)Nc1nc(-c2ccc3c(c2)OCCO3)cs1	-10%	-47%	-2%
O=C(c1c2c(nc3ccccc13)C(=O)N(C1CCCCC1)C2)N1CCN(c2ccc(F)cc2)CC1	3%	.	-2%
CC(=O)NC(Nc1c(C)n(C)n(-c2ccccc2)c1=O)C(Cl)(Cl)Cl (stereo not drawn)	40µM*	-19%	?
O=C(O)/C=C/C(=O)Nc1ccccc1-c1ccccc1NC(=O)/C=C/C(=O)O	8.9µM*	-27%	-16%
Cc1ccccc1N(C)C(=O)c1noc2c1COc1ccccc1-2	0%	.	7%
O=C(CN(CCc1ccccc1)C(=O)CNS(=O)(=O)c1ccccc1)NCc1ccco1	0%	-13%	?
Cc1ccccc1C(O)c1ccncc1 (stereo not drawn)	-7%	-6%	0%
COC(=O)/C=C1\SC(=Nc2ccc(OC)cc2)NC1=O	-15%	-44%	-7%
Cc1onc(-c2c(F)cccc2Cl)c1C(=O)NCc1ccc(F)cc1	13%	-26%	7%
O=C(CC(Nc1ccc(F)cc1)C(=O)O)c1ccccc1 (stereo not drawn)	1.8µM*	-20%	-13%
Cc1cccc(C)c1N/C=C/c1onc(C)c1[N+](=O)[O-]	89µM*	.	-2%
SMILES	Sm TGR block	AmpC no deterg	AmpC detergent
COc1ccc(Br)cc1CNC(=O)CSc1cc(=O)n(C)c2ccccc12	8%	.	-3%
CCN1C(=O)c2ccccc2S(=O)(=O)c2ccc(C(=O)NCc3ccccc3Cl)cc21	5%	.	9%
COC(=O)c1c(NC(=O)c2ccco2)sc2c1CCN(C(C)C)C2	-33%	4%	?
CCCCNC(=O)CS(=O)Cc1nc(-c2cccc(C)c2)oc1C (stereo not drawn)	?	47%	?
Cc1cccc(C(=O)Nc2cccc(C(=O)N3CCOCC3)c2)c1	0%	-15%	-9%
Cc1cc(C)cc(Oc2c(C(F)(F)F)oc3cc(OCC(=O)NC4CCCCC4)ccc3c2=O)c1	-5%	.	-1%
CCOc1ccc(S(=O)(=O)Nc2cc3c(C(=O)OCc4ccccc4)c(C)oc3c3ccccc23)cc1	-27%	.	1%
CC(C)(C)S(=O)(=O)c1nc2ccccc2s1	-4%	-19%	-10%
CCOc1ccc(C(=O)NCc2nnnn2-c2ccc(C)c(C)c2)cc1OCC	1%	.	14%
CCCN(C(=O)c1cc(-c2ccco2)nc2ccccc12)c1c(N)n(Cc2ccccc2)c(=O)[nH]c1=O	8.9µM*	-1%	?
